From PubChem
AMA1-RON2 inh – inhibitors of Plasmodium falciparum AMA1-RON2 interaction; AlphaScreen AMA1-biotinylated RON2 peptide binding; Potency, µM (doses to about 58.2 µM), usual class: inhibitors; actives 0.2% (n = 360,000); note: nearly all actives have a fitted effect of over 45% in size
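AMA1 (3D7) with his tag at 25 nM final met compounds first, then biotinylated RON2 peptide at 25 nM; detection used donor plus acceptor beads, 10 µg/mL apiece, read by AlphaScreen after 30 min at room temperature.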
HCV inhibitor – HCV inhibition; actives 3.4% (n = 340,000); Potency, µM (titrated, usually from 41.8 µM), hits mostly inhibitors; Huh7.5.1 HCVcc-Cre infection, luciferase reporter, 44 h; AID 651820
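Reporter virus HCVcc-Cre (~0.5 moi) infects cells exposed to compound; seeding density 1,000 cells/well with 4 h settling beforehand. Luminescence, 15 sec read, taken 44 h post-infection following a 15 min RT substrate incubation.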
AmpC no deterg – inhibitors of E. coli AmpC beta-lactamase without detergent | Potency, µM (top dose mostly 57.1 µM), most hits filed as inhibitors | actives 0.52% (n = 330,000) | P00811 | AID 485341 | AmpC nitrocefin hydrolysis, absorbance 480 nm, 0.0001% Triton; note: nearly all actives have a fitted effect of over 20% in size
Target sequence (P00811 whole entry, looked up): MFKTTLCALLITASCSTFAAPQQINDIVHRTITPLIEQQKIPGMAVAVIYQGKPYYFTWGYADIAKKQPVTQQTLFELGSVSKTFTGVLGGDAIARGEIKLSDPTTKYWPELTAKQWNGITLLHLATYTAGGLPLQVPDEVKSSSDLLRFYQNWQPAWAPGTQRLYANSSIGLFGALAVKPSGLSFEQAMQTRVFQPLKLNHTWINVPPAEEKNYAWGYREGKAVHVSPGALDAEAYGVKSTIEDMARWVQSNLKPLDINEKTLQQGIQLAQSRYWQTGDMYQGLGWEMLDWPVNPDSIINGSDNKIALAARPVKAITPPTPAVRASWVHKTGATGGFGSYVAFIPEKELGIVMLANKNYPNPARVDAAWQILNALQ
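20 mM phosphate pH 7.0 + 0.01% (detergent screen) or 0.0001% Triton X-100; 5.3 nM AmpC reagent; cpd preinc 15 min RT; nitrocefin (800 uM stock) to start; A480 q20 s × 4 min; Activity was normalised to no-enzyme and no-compound control wells.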
AmpC detergent – AmpC beta-lactamase inhibition with detergent present. AmpC hydrolysis of nitrocefin, absorbance 480 nm, 0.01% Triton. Potency, µM (top dose mostly 114 µM), actives largely listed as inhibitors. actives 0.041% (n = 370,000). AID 485294; note: nearly all actives have a fitted effect of over 25% in size
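AmpC (5.3 nM in the dispensed reagent) in 20 mM phosphate pH 7.0 with 0.01% (detergent screen) or 0.0001% Triton X-100 was preincubated with compounds for 15 min at room temperature. Nitrocefin was then added from an 800 uM solution, and hydrolysis was followed at 480 nm.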
Pf growth 48h – P. falciparum growth inhibition at 48 hours (one generation). P. falciparum luciferase growth in erythrocytes, 48 h. Potency, µM (top dose mostly 28.7 µM), actives largely listed as inhibitors. actives 5.9% (n = 310,000). AID 504832
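Growth was read as firefly luciferase luminescence after a 48 h, 37 C, 5% CO2 exposure of compounds to reporter-bearing P. falciparum cultures (0.1% parasitemia, 2% hematocrit final) in Albumax-supplemented RPMI 1640.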
Pf growth 96h – P. falciparum growth inhibition at 96 hours; AID 504834; actives 6.9% (n = 320,000); P. falciparum luciferase reporter growth, 96 h; Potency, µM (series often up to 28.7 µM), usual class: inhibitors
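96 h incubation, 37 C, 5% CO2, of luciferase-reporter P. falciparum-infected RBCs (2% hematocrit, 0.05% parasitemia final) with test compounds; endpoint luminescence.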
A number is an active result; 0 = inactive; ? = inconclusive; - = no result shown; ! = a repeat was not active; [ ] = another dose, or the depositor's remark. This is a sample that favours compounds with a hit; in the whole collection about 11% have one here. Calls come from the whole dose curve; as a rule, active = well fitted curve in the direction sought with a large enough effect; inconclusive = small, poorly fitted or top-dose-only effect, or another doubt; inactive = no such curve, though single readings can be large; an effect the other way counts as inactive or inconclusive.

SMILES | AMA1-RON2 inh | HCV inhibitor | AmpC no deterg | AmpC detergent | Pf growth 48h | Pf growth 96h
CN1C(=O)N(C)C(NC(=O)Nc2ccccc2)C1NC(=O)Nc1ccccc1 (stereo not drawn) | 0 | 0 | 0 | 0 | 0 | 2.33µM
CN1CCN(C(=O)C2CCCCC2)CC1 | - | - | - | - | 0 | 0
COC(CN(C(=O)CCl)C(C(=O)NC1CCCCC1)c1ccccc1C)OC (stereo not drawn) | 0 | 10µM | 0 | 0 | 15µM | ?
Nc1c(N(CCC2=CCCCC2)C(=O)COc2ccc(F)cc2Cl)c(=O)[nH]c(=O)n1Cc1ccccc1 | 0 | ? | - | - | - | -
COc1cc2c(cc1NC(=O)CSc1cccc[n+]1[O-])oc1ccccc12 | 0 | ? | 0 | 0 | 0 | 0
Cc1cc(C)n(C(C)CC(=O)NCc2ccc(N(C)C)cc2)n1 (stereo not drawn) | - | - | - | 0 | - | -
CCN(C(=O)CCN1C(=O)/C(=C/c2ccccc2)SC1=S)C1CCS(=O)(=O)C1 (stereo not drawn) | 0 | ? | 0 | 0 | 13µM | 7.4µM
CCOc1ccc(-c2nc(SCC(=O)Nc3cc(F)ccc3F)n3[nH]c(=O)cc3n2)cc1 | - | - | - | 0 | - | -
O=C(O)COc1cnc2ccccc2n1 | 0 | 0 | 0 | 0 | 0 | 0
Cc1oc2ncnc(N3CCCCC3)c2c1C(=O)N1CCN(c2cccc(C(F)(F)F)c2)CC1 | - | - | - | 0 | - | -
COc1ccc(Cn2c(CNC(=O)Cc3ccc(OC)c(OC)c3)nc3cccnc32)cc1 | - | - | - | 0 | - | -
Cc1ccc(-c2nc(CS(=O)CC(=O)NCc3ccc(Cl)cc3)c(C)o2)cc1 (stereo not drawn) | 0 | 11µM | 0 | 0 | - | 0
CC(C)C[C@@H](CSc1ccccc1)N1CCN(CC(C)C)CCC1=O | 0 | 0 | 0 | 0 | ? | ?
C=C(C)CNC(=O)c1ccc2nc(Cc3ccc(OC)cc3)oc2c1 | 0 | 0 | 0 | ? | 0 | 0
Cc1cc(C)c(-c2cc(C)nc3ncnn23)c(C)c1 | 0 | 0 | 0 | 0 | 0 | 0
Cc1cc(-c2ccccc2)nc(Oc2ccc(C(C)(C)C)cc2)c1S(C)(=O)=O | 0 | 0 | 0 | 0 | ? | 13.1µM
Cc1ccc(Nc2nc(NCCO)c3ccccc3n2)cc1C | 0 | 13µM | 0 | 0 | 0.47µM | ?
O=C(Nc1ccc(Br)cc1)C1C2C=CC3(O2)C1C(=O)N(CCN1CCCCC1)C3C(=O)NC1CCCCC1 (stereo not drawn) | 0 | ? | 0 | 0 | ? | ?
CC(CCc1ccco1)N(C)S(=O)(=O)c1csc(C(N)=O)c1 (stereo not drawn) | 0 | 0 | 0 | 0 | ? | ?
CC(=O)c1c(N2CCN(C)CC2)[nH]c(-c2ccccc2)nc1=S | 0 | 0 | 0 | 0 | 1.7µM | 0
O=C1CCCN1CCCNC(=S)Nc1ccccc1 | 0 | 0 | 0 | 0 | 0 | 0
CC12CCC3C(CCC4(O)CC(O)CCC34C=NO)C1(O)CCC2C1=COC(=O)C1 (stereo not drawn) | 0 | 2µM | - | - | - | -
CC1Cc2nc(SCC(=O)N3CCc4ccccc43)n(C)c(=O)c2S1 (stereo not drawn) | 0 | 0 | 0 | 0 | 0 | ?
COc1cccc(NC(=O)C2CCC(CNS(=O)(=O)c3csc(C(N)=O)c3)CC2)c1 (stereo not drawn) | - | - | - | 0 | - | -
COc1cc(Nc2cc(C)nc3ncnn23)cc(OC)c1 | 0 | 0 | 0 | 0 | 8.3µM | 0
SMILES | AMA1-RON2 inh | HCV inhibitor | AmpC no deterg | AmpC detergent | Pf growth 48h | Pf growth 96h
CC(C)C(C(=O)NCc1ccco1)N(C(=O)CNS(=O)(=O)c1ccccc1)C1CCCC1 (stereo not drawn) | 0 | 0 | 0 | 0 | ? | 0
COC(=O)C(NC(=O)CCc1c(C)nc2c(c(C)nn2-c2ccccc2)c1C)C(C)C (stereo not drawn) | 0 | ? | 0 | 0 | 6.6µM | 0
COc1ccc(NC2=Nc3ccccc3N3C2=Nc2c(c(C)nn2-c2ccc(C)cc2)C3c2cccnc2)cc1 (stereo not drawn) | 0 | ? | 0 | ? | - | 2.1µM
O=C(CN1CC[n+]2c(-c3ccccc3)csc21)c1ccc(Br)cc1 | 0 | ? | 0 | 0 | 7.4µM | ?
CC1=CC(=C2C=CC(=O)C=C2)C=C(C)N1C | - | - | 0 | 0 | 7.38µM | 1.85µM
Cc1cc(C)c2c(=O)cc(C(=O)Nc3c(C)n(C)n(-c4ccccc4)c3=O)oc2c1 | - | - | - | 0 | - | -
O=C(NCCc1ccccc1)c1cc2ccccc2oc1=O | 0 | 0 | 0 | ? | 0 | 9.28µM
CC(C)[C@H](Nc1ccc(S(=O)(=O)N2CCOCC2)cc1[N+](=O)[O-])C(=O)OCC(=O)N(C(C)C)C(C)C | 0 | ? | 0 | 0 | ? | 5.2µM
[O-][n+]1ccccc1SSc1cccc[n+]1[O-] | - | - | - | - | 0.849µM | 0.477µM
Cc1cc(C)c(C#N)c(SCS(=O)Cc2ccc(Cl)cc2)n1 (stereo not drawn) | 0 | 11µM | 0 | 0 | ? | -
Cc1nn(-c2ccccc2)c(C)c1C(=O)Oc1ccccc1 | 0 | 0 | 0 | 0 | 0 | 0
CC(C)NCC(O)COC1CCC(C(C)(C)C)CC1 (stereo not drawn) | 0 | ? | 0 | 0 | ? | ?
O=C(COc1ccccc1)Nc1ccc(OCc2cc(=O)n3ccsc3n2)cc1 | - | - | - | 0 | - | -
COc1ccc(C(O)c2nc3ccccc3n2C)cc1OC (stereo not drawn) | 0 | 2.8µM | 0 | 0 | 0 | 0
COc1ccccc1-n1c(SCC(=O)Nc2ccccc2C)nc(O)cc1=O | 0 | 0 | 0 | 0 | 2.62µM | 0
Cc1cccc(CSc2ccc(S(=O)(=O)N3CCCC3)cn2)c1 | 0 | ? | 0 | ? | ? | 6.57µM
CC(C)OC(=O)CC(=O)CSc1nc2c(c(-c3cccs3)c1C#N)CCC2 | 0 | 10µM | 0 | 0 | 0 | 0
CCOC(=O)c1c(C)[nH]c(CCC(=O)Nc2ccc(N(CC)CC)cc2C)c1C | - | - | - | 0 | - | -
CCc1ccccc1N1CC(c2nc3ccccc3n2CCCOc2ccc(Cl)cc2)CC1=O (stereo not drawn) | - | - | - | 0 | - | -
Cc1ccc(CNc2ncnc3c2c(-c2ccccc2)cn3-c2cccc(Cl)c2)cc1 | - | - | - | 0 | - | -
CCN(Cc1ccccc1)C(c1cc2cc(C)ccc2[nH]c1=O)c1nnnn1CCOC (stereo not drawn) | 0 | 0 | 0 | ? | ? | 12µM
O=C(NCc1ccco1)c1cc2sccc2n1Cc1ccccc1 | 0 | ? | 0 | ? | 12µM | 2.1µM
